Assay results taken from publication PMC7862700, “An all-to-all approach to the identification of sequence-specific readers for epigenetic DNA modifications on cytosine”.

Experiments:
Experiment in all cases: DAPPL (digital affinity profiling via proximity ligation, sequencing); 10 mM Tris-HCl pH 7.5, 50 mM NaCl, 1 mM DTT, 4% glycerol, room temperature, 30 min; GST-TFs on glutathione beads, 16-mer random dsDNA library, 0.1% formaldehyde crosslink after washing; high values mean tight binding
Conditions in all cases: protein: recombinant; tags: N-terminal GST; dsDNA, one strand shown
FLI1 = target: T1, FLI1 (Homo sapiens, UniProt Q01543 1-452)
T1 sequence: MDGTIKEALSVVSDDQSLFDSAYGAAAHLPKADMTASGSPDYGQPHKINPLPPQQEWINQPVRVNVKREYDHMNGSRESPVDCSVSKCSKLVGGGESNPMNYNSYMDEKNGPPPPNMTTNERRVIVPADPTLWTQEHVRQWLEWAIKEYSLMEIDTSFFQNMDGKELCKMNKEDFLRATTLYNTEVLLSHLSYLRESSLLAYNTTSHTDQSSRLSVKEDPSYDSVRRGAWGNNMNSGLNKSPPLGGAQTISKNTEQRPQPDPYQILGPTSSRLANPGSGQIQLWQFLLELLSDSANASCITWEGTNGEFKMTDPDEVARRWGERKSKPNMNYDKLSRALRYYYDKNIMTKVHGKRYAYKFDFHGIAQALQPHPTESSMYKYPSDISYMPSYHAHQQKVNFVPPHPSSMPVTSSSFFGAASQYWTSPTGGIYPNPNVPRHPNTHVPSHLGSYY
How it was run: (§1)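 After expression in yeast as GST fusions, human transcription factors were bound to glutathione beads, DNA-barcoded and mixed with a tag-only sample. The pools were incubated with 200 nmole of a 16-mer random double-stranded DNA library in Tris/NaCl/DTT/glycerol buffer (30 min, room temperature), washed and crosslinked with 0.1% formaldehyde. Proximity ligation with BsaI/T4 ligase ran for 1 h at 37 °C, before PCR amplification and sequencing on an Illumina NextSeq500. Binding signal is a hexamer's read frequency for a factor divided by its frequency for the tag-only sample.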

ELK1 = target: T2, ELK1 (Homo sapiens, UniProt P19419 1-428)
T2 sequence: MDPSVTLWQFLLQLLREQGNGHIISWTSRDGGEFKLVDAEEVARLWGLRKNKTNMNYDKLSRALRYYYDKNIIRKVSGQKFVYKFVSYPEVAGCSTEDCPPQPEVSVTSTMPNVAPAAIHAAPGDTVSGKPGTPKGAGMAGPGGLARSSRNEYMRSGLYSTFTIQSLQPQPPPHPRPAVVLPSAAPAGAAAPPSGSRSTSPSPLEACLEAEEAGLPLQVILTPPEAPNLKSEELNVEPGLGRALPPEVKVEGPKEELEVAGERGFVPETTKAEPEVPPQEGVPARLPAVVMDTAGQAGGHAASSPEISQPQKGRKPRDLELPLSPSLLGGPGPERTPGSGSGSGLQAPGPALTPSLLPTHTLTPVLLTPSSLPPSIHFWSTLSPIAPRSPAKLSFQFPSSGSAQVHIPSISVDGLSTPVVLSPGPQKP
How it was run: as §1

GABPA = target: T3, GABPA (Homo sapiens, UniProt Q06546 1-454)
T3 sequence: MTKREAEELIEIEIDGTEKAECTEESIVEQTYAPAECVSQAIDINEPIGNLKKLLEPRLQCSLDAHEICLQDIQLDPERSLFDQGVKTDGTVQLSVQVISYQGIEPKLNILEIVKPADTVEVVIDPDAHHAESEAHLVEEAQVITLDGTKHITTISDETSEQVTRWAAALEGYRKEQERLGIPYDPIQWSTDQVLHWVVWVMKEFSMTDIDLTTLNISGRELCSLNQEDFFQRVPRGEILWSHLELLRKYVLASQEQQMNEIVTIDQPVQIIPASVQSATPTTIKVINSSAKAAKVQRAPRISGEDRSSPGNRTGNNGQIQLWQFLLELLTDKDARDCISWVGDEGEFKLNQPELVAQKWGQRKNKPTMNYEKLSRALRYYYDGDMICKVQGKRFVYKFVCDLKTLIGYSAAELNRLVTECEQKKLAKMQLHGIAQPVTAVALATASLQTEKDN
How it was run: as §1

ERG = target: T4, ERG (Homo sapiens, UniProt P11308 1-479)
T4 sequence: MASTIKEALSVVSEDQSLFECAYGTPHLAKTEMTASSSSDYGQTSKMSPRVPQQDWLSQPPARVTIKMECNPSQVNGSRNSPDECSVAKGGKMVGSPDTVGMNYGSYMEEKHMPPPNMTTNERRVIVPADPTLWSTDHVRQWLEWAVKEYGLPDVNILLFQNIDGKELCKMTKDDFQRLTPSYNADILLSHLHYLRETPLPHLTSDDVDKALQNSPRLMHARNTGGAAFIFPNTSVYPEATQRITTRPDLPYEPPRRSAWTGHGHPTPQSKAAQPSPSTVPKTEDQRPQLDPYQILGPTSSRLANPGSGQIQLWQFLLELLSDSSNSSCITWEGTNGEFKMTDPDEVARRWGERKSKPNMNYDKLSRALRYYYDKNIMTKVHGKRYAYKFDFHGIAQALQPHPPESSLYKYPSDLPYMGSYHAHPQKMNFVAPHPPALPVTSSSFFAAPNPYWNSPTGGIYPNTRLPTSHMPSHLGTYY
How it was run: as §1

ELF1 = ELF1 (Homo sapiens, UniProt P32519 1-619)
How it was run: as §1

EHF = target: T5, EHF (Homo sapiens, UniProt Q9NZC4 1-300)
T5 sequence: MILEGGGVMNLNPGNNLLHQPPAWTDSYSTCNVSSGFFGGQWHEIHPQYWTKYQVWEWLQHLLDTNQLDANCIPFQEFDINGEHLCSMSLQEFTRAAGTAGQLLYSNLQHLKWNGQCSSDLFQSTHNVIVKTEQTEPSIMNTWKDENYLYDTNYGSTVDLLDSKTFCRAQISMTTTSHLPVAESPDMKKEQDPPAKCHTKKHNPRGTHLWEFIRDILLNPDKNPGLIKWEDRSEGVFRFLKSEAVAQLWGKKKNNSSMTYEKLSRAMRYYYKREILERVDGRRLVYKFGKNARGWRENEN
How it was run: as §1

SPI1 = SPI1 (Homo sapiens, UniProt P17947 1-270)
How it was run: as §1

SPIB = SPIB (Homo sapiens, UniProt Q01892 1-262)
How it was run: as §1

ELK3 = target: T6, ELK3 (Homo sapiens, UniProt P41970 1-407)
T6 sequence: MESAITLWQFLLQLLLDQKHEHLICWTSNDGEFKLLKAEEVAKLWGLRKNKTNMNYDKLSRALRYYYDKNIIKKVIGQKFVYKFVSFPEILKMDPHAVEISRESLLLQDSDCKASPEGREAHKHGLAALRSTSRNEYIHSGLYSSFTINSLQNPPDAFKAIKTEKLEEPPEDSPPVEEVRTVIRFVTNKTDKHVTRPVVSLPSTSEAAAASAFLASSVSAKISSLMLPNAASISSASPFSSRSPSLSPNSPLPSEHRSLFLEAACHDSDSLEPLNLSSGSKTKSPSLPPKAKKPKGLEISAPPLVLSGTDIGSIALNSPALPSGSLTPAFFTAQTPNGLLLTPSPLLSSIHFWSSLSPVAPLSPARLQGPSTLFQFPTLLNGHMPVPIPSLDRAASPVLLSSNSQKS
How it was run: as §1

FEV = target: T7, FEV (Homo sapiens, UniProt Q99581 1-238)
T7 sequence: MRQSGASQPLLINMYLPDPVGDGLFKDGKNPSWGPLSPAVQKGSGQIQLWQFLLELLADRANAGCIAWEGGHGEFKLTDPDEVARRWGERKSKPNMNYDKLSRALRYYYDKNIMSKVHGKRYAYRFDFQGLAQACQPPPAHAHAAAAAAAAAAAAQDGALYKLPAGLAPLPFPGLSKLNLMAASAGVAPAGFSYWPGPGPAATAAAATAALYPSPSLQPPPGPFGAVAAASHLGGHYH
How it was run: as §1

ETV5 = ETV5 (Homo sapiens, UniProt P41161 1-510)
How it was run: as §1

SPIC = target: T8, SPIC (Homo sapiens, UniProt Q8N5J4 1-248)
T8 sequence: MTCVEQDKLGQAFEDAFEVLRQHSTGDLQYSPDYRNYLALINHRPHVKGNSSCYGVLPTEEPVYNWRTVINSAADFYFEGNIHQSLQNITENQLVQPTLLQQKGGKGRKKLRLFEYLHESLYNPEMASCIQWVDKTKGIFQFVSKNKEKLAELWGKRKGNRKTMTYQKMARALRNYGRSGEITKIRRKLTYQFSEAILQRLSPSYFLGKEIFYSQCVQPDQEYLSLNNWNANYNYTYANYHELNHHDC
How it was run: as §1

ELF4 = ELF4 (Homo sapiens, UniProt Q99607 1-663)
How it was run: as §1

ELK4 = target: T9, ELK4 (Homo sapiens, UniProt P28324-2 1-405)
T9 sequence: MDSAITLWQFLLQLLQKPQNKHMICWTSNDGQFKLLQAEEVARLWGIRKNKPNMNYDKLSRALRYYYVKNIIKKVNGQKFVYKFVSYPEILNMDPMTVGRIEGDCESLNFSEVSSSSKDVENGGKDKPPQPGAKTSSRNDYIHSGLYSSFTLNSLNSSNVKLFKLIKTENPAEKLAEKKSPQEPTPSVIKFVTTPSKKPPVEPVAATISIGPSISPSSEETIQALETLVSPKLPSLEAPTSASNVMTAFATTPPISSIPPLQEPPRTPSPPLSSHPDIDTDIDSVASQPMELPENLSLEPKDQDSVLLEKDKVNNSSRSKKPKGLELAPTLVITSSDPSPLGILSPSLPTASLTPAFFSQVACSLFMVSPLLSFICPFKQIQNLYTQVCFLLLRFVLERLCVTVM
How it was run: as §1

ETV2 = target: T10, ETV2 (Homo sapiens, UniProt O00321 1-342)
T10 sequence: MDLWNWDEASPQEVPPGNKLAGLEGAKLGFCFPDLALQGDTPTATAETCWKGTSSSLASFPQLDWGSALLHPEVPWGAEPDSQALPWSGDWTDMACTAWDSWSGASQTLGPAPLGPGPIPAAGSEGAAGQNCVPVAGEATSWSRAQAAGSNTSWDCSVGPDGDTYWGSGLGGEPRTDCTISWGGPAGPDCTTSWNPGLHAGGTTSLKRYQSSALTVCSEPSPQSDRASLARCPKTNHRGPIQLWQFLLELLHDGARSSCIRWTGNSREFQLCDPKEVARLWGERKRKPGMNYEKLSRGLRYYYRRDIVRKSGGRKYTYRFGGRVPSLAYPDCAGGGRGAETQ
How it was run: as §1

ELF3 = target: T11, ELF3 (Homo sapiens, UniProt P78545 1-371)
T11 sequence: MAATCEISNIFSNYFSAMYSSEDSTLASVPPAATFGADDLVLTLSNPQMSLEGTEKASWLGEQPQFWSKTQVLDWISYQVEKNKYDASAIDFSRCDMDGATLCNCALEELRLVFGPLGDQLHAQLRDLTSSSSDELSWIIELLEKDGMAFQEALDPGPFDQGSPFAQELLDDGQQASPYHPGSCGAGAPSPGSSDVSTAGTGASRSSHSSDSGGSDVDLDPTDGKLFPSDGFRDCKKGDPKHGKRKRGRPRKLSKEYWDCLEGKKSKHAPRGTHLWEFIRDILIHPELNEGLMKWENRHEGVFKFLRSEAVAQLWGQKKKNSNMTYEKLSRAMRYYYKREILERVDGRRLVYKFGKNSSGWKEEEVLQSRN
How it was run: as §1

ETV1 = ETV1 (Homo sapiens, UniProt P50549 1-477)
How it was run: as §1

ELF4, sequence (Q99607 whole entry): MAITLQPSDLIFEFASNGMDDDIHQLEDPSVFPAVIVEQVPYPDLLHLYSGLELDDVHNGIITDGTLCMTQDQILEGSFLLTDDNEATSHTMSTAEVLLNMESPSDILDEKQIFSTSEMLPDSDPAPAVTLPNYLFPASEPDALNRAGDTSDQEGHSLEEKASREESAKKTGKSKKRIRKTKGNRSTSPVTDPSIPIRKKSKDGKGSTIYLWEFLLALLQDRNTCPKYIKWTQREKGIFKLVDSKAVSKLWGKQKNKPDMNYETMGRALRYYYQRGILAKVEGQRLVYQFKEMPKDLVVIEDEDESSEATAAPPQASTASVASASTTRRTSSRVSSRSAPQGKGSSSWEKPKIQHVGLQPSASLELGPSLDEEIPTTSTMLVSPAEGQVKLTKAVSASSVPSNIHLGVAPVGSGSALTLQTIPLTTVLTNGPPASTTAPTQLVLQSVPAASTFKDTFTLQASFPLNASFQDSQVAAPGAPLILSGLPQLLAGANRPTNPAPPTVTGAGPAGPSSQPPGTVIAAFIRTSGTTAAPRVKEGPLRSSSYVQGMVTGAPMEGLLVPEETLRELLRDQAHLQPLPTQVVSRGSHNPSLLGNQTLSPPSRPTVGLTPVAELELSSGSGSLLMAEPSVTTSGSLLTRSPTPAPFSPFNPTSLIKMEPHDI
ETV1, sequence (P50549 whole entry): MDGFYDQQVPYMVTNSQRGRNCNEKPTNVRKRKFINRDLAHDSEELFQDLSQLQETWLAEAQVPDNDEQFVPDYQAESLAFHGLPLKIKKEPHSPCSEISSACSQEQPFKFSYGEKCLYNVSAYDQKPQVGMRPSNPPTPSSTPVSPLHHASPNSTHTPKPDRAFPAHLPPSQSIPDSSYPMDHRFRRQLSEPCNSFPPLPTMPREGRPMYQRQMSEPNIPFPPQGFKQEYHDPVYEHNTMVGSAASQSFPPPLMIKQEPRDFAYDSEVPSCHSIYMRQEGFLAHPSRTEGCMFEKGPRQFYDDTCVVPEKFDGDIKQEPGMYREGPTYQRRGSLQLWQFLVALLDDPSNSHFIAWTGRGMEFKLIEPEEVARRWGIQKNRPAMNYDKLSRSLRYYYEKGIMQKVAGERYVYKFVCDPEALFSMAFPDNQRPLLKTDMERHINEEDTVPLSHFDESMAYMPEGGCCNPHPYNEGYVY
ELF1, sequence (P32519 whole entry): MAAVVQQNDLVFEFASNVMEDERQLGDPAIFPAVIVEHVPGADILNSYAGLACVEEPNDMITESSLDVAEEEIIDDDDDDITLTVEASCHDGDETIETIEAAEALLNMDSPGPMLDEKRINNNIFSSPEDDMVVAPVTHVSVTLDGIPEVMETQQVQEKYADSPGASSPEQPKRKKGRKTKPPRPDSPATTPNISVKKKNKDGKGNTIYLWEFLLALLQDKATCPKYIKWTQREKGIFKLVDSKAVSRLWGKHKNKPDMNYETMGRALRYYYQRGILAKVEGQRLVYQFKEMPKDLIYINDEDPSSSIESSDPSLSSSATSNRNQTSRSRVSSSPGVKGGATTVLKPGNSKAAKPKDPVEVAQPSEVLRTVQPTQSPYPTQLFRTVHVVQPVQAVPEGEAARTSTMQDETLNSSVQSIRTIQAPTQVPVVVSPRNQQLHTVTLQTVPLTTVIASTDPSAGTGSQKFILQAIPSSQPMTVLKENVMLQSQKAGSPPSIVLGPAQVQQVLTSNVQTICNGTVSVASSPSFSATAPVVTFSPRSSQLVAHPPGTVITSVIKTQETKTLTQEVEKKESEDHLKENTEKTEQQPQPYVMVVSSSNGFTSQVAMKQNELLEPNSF
SPIB, sequence (Q01892 whole entry): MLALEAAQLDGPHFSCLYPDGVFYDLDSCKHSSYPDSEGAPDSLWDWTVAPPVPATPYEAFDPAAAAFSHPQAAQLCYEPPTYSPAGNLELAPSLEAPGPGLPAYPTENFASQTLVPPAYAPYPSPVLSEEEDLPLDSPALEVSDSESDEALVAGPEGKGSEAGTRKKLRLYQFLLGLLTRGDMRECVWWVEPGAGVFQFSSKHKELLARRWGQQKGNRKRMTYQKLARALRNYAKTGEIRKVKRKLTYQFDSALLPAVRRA
ETV5, sequence (P41161 whole entry): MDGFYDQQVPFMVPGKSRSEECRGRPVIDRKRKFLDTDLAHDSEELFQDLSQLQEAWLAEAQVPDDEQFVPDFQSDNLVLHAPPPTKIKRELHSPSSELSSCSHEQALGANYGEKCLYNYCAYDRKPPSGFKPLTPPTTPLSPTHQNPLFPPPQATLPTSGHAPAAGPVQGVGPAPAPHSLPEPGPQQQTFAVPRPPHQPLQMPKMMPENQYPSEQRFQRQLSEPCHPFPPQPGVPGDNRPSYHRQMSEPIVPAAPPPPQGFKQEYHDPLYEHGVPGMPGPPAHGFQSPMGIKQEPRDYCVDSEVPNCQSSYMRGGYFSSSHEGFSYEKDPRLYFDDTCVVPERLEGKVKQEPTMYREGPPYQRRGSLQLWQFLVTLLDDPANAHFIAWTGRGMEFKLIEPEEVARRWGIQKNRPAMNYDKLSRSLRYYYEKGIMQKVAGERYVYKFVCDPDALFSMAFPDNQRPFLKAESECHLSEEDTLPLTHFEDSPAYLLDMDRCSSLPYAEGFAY

Sequence | binding signal (FLI1) | binding signal (ELK1) | binding signal (GABPA) | binding signal (ERG) | binding signal (ELF1) | binding signal (EHF) | binding signal (SPI1) | binding signal (SPIB) | binding signal (ELK3) | binding signal (FEV) | binding signal (ETV5) | binding signal (SPIC) | binding signal (ELF4) | binding signal (ELK4) | binding signal (ETV2) | binding signal (ELF3) | binding signal (ETV1)
GTAACA | 1.24 fold enrichment (6-mer frequency, TF over GST control) | 1.1 fold enrichment (6-mer frequency, TF over GST control) | 1.05 fold enrichment (6-mer frequency, TF over GST control) | 1.06 fold enrichment (6-mer frequency, TF over GST control) | 1.13 fold enrichment (6-mer frequency, TF over GST control) | 1.21 fold enrichment (6-mer frequency, TF over GST control) | 1.12 fold enrichment (6-mer frequency, TF over GST control) | 1.03 fold enrichment (6-mer frequency, TF over GST control) | 1.19 fold enrichment (6-mer frequency, TF over GST control) | 1.14 fold enrichment (6-mer frequency, TF over GST control) | 1.08 fold enrichment (6-mer frequency, TF over GST control) | 1.12 fold enrichment (6-mer frequency, TF over GST control) | 1.14 fold enrichment (6-mer frequency, TF over GST control) | 1.12 fold enrichment (6-mer frequency, TF over GST control) | 1.03 fold enrichment (6-mer frequency, TF over GST control) | 1.27 fold enrichment (6-mer frequency, TF over GST control) | 1.14 fold enrichment (6-mer frequency, TF over GST control)
GATGTC | 1.25 fold enrichment (6-mer frequency, TF over GST control) | 1.37 fold enrichment (6-mer frequency, TF over GST control) | 1.24 fold enrichment (6-mer frequency, TF over GST control) | 1.41 fold enrichment (6-mer frequency, TF over GST control) | 1.22 fold enrichment (6-mer frequency, TF over GST control) | 1.31 fold enrichment (6-mer frequency, TF over GST control) | 1.23 fold enrichment (6-mer frequency, TF over GST control) | 1.37 fold enrichment (6-mer frequency, TF over GST control) | 1.19 fold enrichment (6-mer frequency, TF over GST control) | 1.59 fold enrichment (6-mer frequency, TF over GST control) | 1.37 fold enrichment (6-mer frequency, TF over GST control) | 1.23 fold enrichment (6-mer frequency, TF over GST control) | 1.24 fold enrichment (6-mer frequency, TF over GST control) | 1.15 fold enrichment (6-mer frequency, TF over GST control) | 1.24 fold enrichment (6-mer frequency, TF over GST control) | 1.25 fold enrichment (6-mer frequency, TF over GST control) | 1.3 fold enrichment (6-mer frequency, TF over GST control)
ACACAT | 1.34 fold enrichment (6-mer frequency, TF over GST control) | 1.25 fold enrichment (6-mer frequency, TF over GST control) | 1.17 fold enrichment (6-mer frequency, TF over GST control) | 1.31 fold enrichment (6-mer frequency, TF over GST control) | 1.25 fold enrichment (6-mer frequency, TF over GST control) | 1.35 fold enrichment (6-mer frequency, TF over GST control) | 1.21 fold enrichment (6-mer frequency, TF over GST control) | 1.21 fold enrichment (6-mer frequency, TF over GST control) | 1.32 fold enrichment (6-mer frequency, TF over GST control) | 1.29 fold enrichment (6-mer frequency, TF over GST control) | 1.19 fold enrichment (6-mer frequency, TF over GST control) | 1.17 fold enrichment (6-mer frequency, TF over GST control) | 1.23 fold enrichment (6-mer frequency, TF over GST control) | 1.33 fold enrichment (6-mer frequency, TF over GST control) | 1.35 fold enrichment (6-mer frequency, TF over GST control) | 1.28 fold enrichment (6-mer frequency, TF over GST control) | 1.23 fold enrichment (6-mer frequency, TF over GST control)
